According to PubChem BioAssay (NCATS):
Values joined by “and” are separate entries in the source; they are usually repeats but may differ in a detail not shown here. Identical values can stand only once. Values without a mark were called inactive. Inconclusive results are not listed. A call without a number means that no potency is given here. Active and inactive are the calls of the source. Unless noted, the call rests on the fitted dose curve; in most records, active means well fitted curve in the direction sought with a large enough effect; inconclusive means small, poorly fitted or top-dose-only effect, or another doubt; inactive means no such curve, though single readings can be large; an effect the other way counts as inactive or inconclusive.

Columns and labels:
[1] = AP1 Signaling Pathway (AID 357; active means well fitted curve in either direction with a large enough effect, not every such curve was filed as active;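 further: ME-180 reporter cells stimulated with EGF at its EC50 level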); settings: ME-180 AP-1-bla reporter, EGF-induced, beta-lactamase ratio, 5 h; at 38 µM (top of the series)
Method in brief: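 Read-out was the 460nm/530nm emission ratio (excitation 405nm) after CCF4 loading for 2.5 hours at room temperature. Cells carried an AP-1-driven beta-lactamase reporter, were stimulated with EC50 EGF plus compound for 5 hours, and AC50 values came from titrations.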

[2] = target: Cytochrome P450 1A2 (Homo sapiens) (UniProt P05177); assay: p450-cyp1a2 (AID 410; calls by dose curve; further: potency means the concentration at half of the fitted maximal effect); settings: recombinant CYP1A2, luciferin-ME demethylation, luminescence; series mostly up to 57 µM
Cytochrome P450 1A2 (Homo sapiens), sequence (P05177 whole entry, looked up): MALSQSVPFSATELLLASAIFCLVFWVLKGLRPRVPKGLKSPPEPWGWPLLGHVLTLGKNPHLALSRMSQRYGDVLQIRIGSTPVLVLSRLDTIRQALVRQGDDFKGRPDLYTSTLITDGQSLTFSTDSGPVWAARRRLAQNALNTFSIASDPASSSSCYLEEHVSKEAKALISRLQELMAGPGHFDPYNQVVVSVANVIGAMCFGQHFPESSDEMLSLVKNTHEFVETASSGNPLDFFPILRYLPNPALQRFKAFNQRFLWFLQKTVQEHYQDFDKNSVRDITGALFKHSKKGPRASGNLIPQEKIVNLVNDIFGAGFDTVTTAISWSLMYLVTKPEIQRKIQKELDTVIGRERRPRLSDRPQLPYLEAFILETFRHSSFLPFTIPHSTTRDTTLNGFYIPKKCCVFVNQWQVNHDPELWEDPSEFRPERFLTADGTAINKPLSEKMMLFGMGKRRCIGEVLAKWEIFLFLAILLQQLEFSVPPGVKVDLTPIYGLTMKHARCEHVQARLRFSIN
Method in brief: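 Read-out is luminescence from luciferin produced by CYP1A2 demethylation of Luciferin-ME (100uM, at Km). Detection reagent stopped the 60 min NADPH-dependent reaction; signals were normalized to 57 uM furafylline.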

[3] = NFAT Signaling Pathway (AID 444; active means well fitted curve in either direction with a large enough effect, not every such curve was filed as active;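 further: carbachol stimulus at about its EC50 of 1 µM final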); settings: Jurkat NFAT-bla M1, carbachol, beta-lactamase ratio, 5 h; at 38 µM (top of the series)
Method in brief: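 Jurkat cells carrying an NFAT-driven β-lactamase reporter and co-transfected muscarinic M1 receptor were treated with compound plus carbachol (1 uM final, an EC50 level) for 5 h at 37 °C. CCF4 loading followed for 1 h at RT; 460/530 nm ratio gave %activity.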

[4] = Stat Signaling Pathway (AID 446; active means well fitted curve in either direction with a large enough effect, not every such curve was filed as active;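 further: ME-180 cervical cancer cells given 40 pM IL-6 alongside compound; SIE-controlled beta-lactamase reporter measured as 460/530 nm FRET emission ratio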); settings: ME-180 (cervical carcinoma) SIE beta-lactamase reporter, IL-6 stimulated, 5 h; at 38 µM (top of the series)
Method in brief: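 Emission at 460 and 530 nm (excitation 405 nm) reports SIE-controlled beta-lactamase in ME-180 cells. Cells received compound with 40 pM IL-6 for 5 hrs at 37 C; data scaled between 300 pM IL-6 and 125 nM JAK-inhibitor controls.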

[5] = target: Glucocorticoid receptor (Homo sapiens) (UniProt P04150); assay: GR-GFP Redistribution (AID 450;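 active means compounds whose dose series gives a full or clear partial fitted curve of increased nuclear translocation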; further: potency means the concentration at half of the fitted maximal effect); settings: U2OS GR-GFP nuclear translocation, laser cytometry, 2 h
Glucocorticoid receptor (Homo sapiens), sequence (P04150 whole entry, looked up, the tested form may be a part): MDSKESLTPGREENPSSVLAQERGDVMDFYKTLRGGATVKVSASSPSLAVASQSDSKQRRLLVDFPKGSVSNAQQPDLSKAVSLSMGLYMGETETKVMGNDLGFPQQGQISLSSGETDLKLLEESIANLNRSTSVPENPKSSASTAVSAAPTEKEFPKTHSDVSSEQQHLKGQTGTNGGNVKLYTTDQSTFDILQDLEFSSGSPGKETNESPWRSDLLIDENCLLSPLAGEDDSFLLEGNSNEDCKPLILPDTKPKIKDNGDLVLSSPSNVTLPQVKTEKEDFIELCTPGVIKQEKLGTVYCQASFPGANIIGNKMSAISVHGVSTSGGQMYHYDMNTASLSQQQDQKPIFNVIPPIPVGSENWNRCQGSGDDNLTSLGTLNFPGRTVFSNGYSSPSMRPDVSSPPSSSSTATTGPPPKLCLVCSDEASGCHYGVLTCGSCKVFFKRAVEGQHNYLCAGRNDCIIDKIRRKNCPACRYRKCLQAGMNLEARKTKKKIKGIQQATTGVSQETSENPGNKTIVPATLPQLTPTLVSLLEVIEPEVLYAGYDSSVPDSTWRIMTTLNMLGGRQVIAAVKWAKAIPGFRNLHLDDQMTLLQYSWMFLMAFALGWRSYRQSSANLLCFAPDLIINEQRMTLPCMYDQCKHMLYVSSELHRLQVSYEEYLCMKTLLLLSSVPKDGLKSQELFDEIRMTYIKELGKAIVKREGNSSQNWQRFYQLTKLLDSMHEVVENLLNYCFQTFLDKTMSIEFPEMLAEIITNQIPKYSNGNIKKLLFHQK

[6] = target: Glucocorticoid receptor (Homo sapiens) (UniProt P04150); assay: GR-EFC Redistribution (AID 451; calls by dose curve; further: potency means the concentration at half of the fitted maximal effect); settings: CHO-K1 GR-EFC translocation, beta-gal luminescence, 2 h
Method in brief: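 CHO-K1 cells stably expressing nuclear-localized β-gal enzyme acceptor and GR fused C-terminally to the enzyme donor fragment; ligand-driven nuclear translocation restores β-gal by complementation. Compounds titrated up to 46 uM final, 2 h at 37 °C; luminescence read.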

[7] = target: Mitogen-activated protein kinase 10 (Mus musculus) (UniProt Q61831); assay: JNK3 AlphaScreen Assay (AID 530; active means well fitted curve in either direction with a large enough effect, not every such curve was filed as active;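 further: kinase came from lysate of stimulated human HepG2 cells; signal reports phosphorylation of biotinylated GST-cJun 1-79 at Ser73 with 10 µM ATP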); settings: JNK3 lysate, c-Jun phosphorylation; series mostly up to 57.1 µM
Method in brief: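 Biotinylated GST-cJun(1-79) served as substrate for JNK3 in HepG2 lysates stimulated with IL-1beta and TNF-alpha. ATP was 10 uM final, pH 7.6. Ser73 phosphorylation was quantified by AlphaScreen (680 nm excitation).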

[8] = target: Guanine nucleotide-binding protein G(i) subunit alpha-1 (Homo sapiens) (UniProt P63096); assay: qHTS Assay for Inhibitors of RGS12 GoLoco Motif Activity (Green Fluorophore) (AID 879); settings: Galphai1/FITC-RGS12 GoLoco peptide, fluorescence polarization; series mostly up to 57.1 µM;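 further: negative values mean loss of peptide binding seen as reduced polarization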
Guanine nucleotide-binding protein G(i) subunit alpha-1 (Homo sapiens), sequence (P63096 whole entry, looked up): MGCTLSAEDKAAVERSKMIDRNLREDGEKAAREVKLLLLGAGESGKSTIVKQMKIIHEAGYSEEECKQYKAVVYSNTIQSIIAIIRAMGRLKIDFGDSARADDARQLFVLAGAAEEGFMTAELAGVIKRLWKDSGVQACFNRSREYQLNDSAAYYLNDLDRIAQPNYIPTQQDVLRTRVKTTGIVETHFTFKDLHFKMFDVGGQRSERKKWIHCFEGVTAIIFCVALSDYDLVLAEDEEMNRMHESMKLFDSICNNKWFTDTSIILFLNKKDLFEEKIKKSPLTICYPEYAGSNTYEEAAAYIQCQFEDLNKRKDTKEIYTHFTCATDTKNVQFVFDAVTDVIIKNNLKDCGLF
Method in brief: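 A drop in FITC polarization marked displacement of the FITC-tagged RGS12 GoLoco peptide (10 nM) from Gαi1 (50 nM). Compounds were incubated 10 min at room temperature in Tris pH 7.5 buffer containing 150 mM NaCl, 0.1 mM GDP and 0.05% NP40; unlabeled peptide titration served as control.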

[9] = target: Cytochrome P450 2C9 (Homo sapiens) (UniProt P11712); assay: qHTS Assay for Inhibitors and Substrates of Cytochrome P450 2C9 (AID 883); settings: recombinant CYP2C9, luciferin-H luminescence, 60 min; series mostly up to 57.1 µM; further: nearly all actives have a fitted effect of over 60% in size
Cytochrome P450 2C9 (Homo sapiens), sequence (P11712 whole entry, looked up): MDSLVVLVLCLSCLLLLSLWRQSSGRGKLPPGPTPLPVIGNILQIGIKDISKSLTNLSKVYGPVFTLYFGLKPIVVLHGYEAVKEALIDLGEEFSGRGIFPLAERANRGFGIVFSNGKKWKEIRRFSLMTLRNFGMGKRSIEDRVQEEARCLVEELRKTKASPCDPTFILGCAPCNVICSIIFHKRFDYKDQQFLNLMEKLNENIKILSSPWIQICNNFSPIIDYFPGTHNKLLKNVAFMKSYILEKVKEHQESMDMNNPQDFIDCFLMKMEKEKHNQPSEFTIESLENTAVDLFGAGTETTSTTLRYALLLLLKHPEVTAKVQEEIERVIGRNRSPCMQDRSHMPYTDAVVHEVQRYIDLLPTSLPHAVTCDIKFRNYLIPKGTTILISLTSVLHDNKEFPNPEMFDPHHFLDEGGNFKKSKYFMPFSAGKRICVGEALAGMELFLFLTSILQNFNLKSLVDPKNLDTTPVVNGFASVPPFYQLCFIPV
Method in brief: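 A luminogenic readout tracked human CYP2C9 (10nM) converting deoxyluciferin (100uM, at KM) in 25mM KPO4 during 60 min at 37C with regenerated NADPH. Values normalized to 57uM sulphaphenazole as complete inhibition.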

[10] = target: Cytochrome P450 3A4 (Homo sapiens) (UniProt P08684); assay: qHTS Assay for Activators of Cytochrome P450 3A4 (AID 885); settings: recombinant CYP3A4, Luciferin-PPXE luminescence, 60 min; series mostly up to 57.1 µM; further: nearly all actives have a fitted effect of over 65% in size
Cytochrome P450 3A4 (Homo sapiens), sequence (P08684 whole entry, looked up): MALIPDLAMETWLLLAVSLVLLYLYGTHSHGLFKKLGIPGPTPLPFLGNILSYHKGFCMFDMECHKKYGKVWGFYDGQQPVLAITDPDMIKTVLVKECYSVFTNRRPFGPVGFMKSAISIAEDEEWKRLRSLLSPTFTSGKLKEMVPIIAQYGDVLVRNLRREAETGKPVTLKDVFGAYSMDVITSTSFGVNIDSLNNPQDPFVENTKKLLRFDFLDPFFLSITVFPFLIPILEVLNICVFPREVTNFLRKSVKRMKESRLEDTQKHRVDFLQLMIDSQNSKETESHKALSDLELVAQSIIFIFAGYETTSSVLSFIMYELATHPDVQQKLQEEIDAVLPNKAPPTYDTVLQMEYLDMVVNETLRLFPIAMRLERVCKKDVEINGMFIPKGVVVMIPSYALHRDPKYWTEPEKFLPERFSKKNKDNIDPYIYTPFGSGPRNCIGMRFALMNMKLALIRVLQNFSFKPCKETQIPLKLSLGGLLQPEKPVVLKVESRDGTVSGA
Method in brief: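 Activators are scored by enhanced luminescence from CYP3A4 conversion of luciferin-PPXE (25uM, equal to KM) to luciferin, after 60 min at RT with an NADPH-regenerating system.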

[11] = target: Cytochrome P450 2D6 (Homo sapiens) (UniProt P10635); assay: qHTS Assay for Inhibitors and Substrates of Cytochrome P450 2D6 (AID 891); settings: recombinant CYP2D6, luciferin-ME EGE luminescence; series mostly up to 57.1 µM;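 further: luciferin methyl ether substrate demethylated by CYP2D6 with NADPH regeneration; nearly all actives have a fitted effect of over 60% in size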
Cytochrome P450 2D6 (Homo sapiens), sequence (P10635 whole entry, looked up): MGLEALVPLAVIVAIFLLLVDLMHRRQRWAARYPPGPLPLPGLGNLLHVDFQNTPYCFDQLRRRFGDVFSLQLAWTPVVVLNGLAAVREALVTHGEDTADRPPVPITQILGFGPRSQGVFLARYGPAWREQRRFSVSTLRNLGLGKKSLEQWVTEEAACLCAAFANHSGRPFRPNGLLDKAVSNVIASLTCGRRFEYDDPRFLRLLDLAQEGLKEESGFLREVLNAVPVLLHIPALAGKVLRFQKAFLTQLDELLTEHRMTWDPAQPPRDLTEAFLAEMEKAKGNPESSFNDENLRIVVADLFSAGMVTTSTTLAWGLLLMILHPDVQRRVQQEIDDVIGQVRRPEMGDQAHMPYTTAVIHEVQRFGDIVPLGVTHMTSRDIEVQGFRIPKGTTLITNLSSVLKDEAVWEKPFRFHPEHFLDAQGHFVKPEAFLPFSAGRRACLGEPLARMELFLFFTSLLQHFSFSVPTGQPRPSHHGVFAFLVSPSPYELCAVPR
Method in brief: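 Luminescent read-out of luciferin formed by 5 nM human CYP2D6 demethylating 30 uM Luciferin-ME EGE (Km level) over 60 min at room temperature after NADPH regeneration addition. Data normalized to full inhibition by 1.43 uM quinidine.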

[12] = target: Cytochrome P450 2C19 (Homo sapiens) (UniProt P33261); assay: qHTS Assay for Inhibitors and Substrates of Cytochrome P450 2C19 (AID 899); settings: recombinant CYP2C19, luciferin-H EGE luminescence; series mostly up to 57.1 µM; further: nearly all actives have a fitted effect of over 60% in size
Cytochrome P450 2C19 (Homo sapiens), sequence (P33261 whole entry, looked up): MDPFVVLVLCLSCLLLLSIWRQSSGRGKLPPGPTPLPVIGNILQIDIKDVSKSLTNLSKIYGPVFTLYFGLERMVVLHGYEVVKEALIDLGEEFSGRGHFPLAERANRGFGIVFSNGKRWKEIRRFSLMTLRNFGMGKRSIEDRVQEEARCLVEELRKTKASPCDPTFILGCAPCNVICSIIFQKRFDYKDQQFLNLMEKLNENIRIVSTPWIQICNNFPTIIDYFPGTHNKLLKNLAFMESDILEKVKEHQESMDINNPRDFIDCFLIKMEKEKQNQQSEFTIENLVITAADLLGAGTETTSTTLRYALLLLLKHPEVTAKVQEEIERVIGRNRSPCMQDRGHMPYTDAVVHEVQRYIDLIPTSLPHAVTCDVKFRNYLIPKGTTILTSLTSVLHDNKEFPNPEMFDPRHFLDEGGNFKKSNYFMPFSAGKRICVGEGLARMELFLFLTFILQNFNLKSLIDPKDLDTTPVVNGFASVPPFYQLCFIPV
Method in brief: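 NADPH-dependent conversion of Luciferin-H EGE (10uM, at KM) by 5nM enzyme in 50mM KPO4, 60 min at 37C following 10 min compound preincubation. Stopped with luciferin detection buffer; luminescence read after 20 min.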

[13] = target: alpha-glucosidase (Oryza sativa, rice) (UniProt Q653V4); assay: Counterscreen for Glucocerebrosidase Inhibitors: qHTS Assay for Rice alpha-Glucosidase at pH 5.0 (AID 997); settings: rice alpha-glucosidase enzyme activity; series mostly up to 76.9 µM
Method in brief: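 Endpoint fluorogenic assay at pH 5.0: compounds (0.7 nM to 77 uM) titrated against 4 nM rice enzyme and 400 uM 4-MU-alpha-glucoside for 20 min at room temperature; NaOH/glycine stop, read ex 365/em 440 nm, Hill-fitted AC50.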

[14] = target: DNA dC->dU-editing enzyme APOBEC-3G (Homo sapiens) (UniProt Q9HC16); assay: qHTS for inhibitors of Vif-A3G interactions: Validation (AID 588379); settings: Vif-A3G protein interaction assay; series mostly up to 46.1 µM
DNA dC->dU-editing enzyme APOBEC-3G (Homo sapiens), sequence (Q9HC16 whole entry, looked up): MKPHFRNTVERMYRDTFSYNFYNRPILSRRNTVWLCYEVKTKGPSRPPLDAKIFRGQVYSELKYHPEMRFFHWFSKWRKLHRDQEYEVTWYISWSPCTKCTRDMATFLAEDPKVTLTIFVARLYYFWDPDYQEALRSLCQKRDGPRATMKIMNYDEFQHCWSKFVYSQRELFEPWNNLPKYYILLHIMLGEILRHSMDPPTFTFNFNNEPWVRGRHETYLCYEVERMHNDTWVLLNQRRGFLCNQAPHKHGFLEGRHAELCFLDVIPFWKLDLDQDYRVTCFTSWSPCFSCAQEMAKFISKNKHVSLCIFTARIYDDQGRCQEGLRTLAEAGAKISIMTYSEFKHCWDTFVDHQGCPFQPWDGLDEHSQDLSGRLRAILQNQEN
Method in brief: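 Yellow fluorescence (Ex 488, Em 500-530) of Vif-coexpressing HeLa A3G-eYFP cells, scanned by Acumen cytometer, reports blocked A3G degradation. Cells plated at 700/well overnight at 37 deg C before compound addition, then a further overnight compound incubation at 37 deg C.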

[15] = tested on: Zika virus NS2B-NS3 protease; assay: Primary screen GU AMC qHTS for Zika virus inhibitors (AID 1347154); settings: Zika NS2B-NS3 unlinked protease, AMC fluorogenic substrate; series mostly up to 54.1 µM; further: nearly all actives have a fitted effect of over 70% in size
Method in brief: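 Unlinked Zika NS2B hydrophilic domain/NS3 protease domain noncovalent complex (25 nM final) in 10 mM Tris-HCl pH 8.0, 0.01% Tween 20, with AMC peptide substrate. Fluorescence (ex 340, em 450 nm) change over 15 min, room temperature; percent inhibition fitted to 4-parameter Hill equation.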

[16] = Primary qHTS for small molecule stabilizers of the endoplasmic reticulum resident proteome: Secreted ER Calcium Modulated Protein (SERCaMP) assay (AID 1508630); settings: SH-SY5Y GLuc-SERCaMP (Gaussia luciferase released on ER calcium loss) secretion, thapsigargin, luminescence; series mostly up to 38.4 µM
Method in brief: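 The SH-SY5Y reporter protocol was run at 3 concentrations up to 38.3 uM (primary) or 11 concentrations (follow-up): 16 h compound, 100 nM thapsigargin for 4 h, then extracellular luciferase luminescence.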

[17] = target: 3',5'-cyclic-AMP phosphodiesterase 4B (Homo sapiens) (UniProt Q07343); assay: qHTS Assay for Inhibitors of PDE-IV (AID 607; active means well fitted activation curve with a large enough effect in the main read-out, with a control signal flat, not every such curve was filed as active); settings: HEK293 ACTOne CNG channel cells, membrane potential fluorescence; series mostly up to 22.9 µM
3',5'-cyclic-AMP phosphodiesterase 4B (Homo sapiens), sequence (Q07343 whole entry, looked up): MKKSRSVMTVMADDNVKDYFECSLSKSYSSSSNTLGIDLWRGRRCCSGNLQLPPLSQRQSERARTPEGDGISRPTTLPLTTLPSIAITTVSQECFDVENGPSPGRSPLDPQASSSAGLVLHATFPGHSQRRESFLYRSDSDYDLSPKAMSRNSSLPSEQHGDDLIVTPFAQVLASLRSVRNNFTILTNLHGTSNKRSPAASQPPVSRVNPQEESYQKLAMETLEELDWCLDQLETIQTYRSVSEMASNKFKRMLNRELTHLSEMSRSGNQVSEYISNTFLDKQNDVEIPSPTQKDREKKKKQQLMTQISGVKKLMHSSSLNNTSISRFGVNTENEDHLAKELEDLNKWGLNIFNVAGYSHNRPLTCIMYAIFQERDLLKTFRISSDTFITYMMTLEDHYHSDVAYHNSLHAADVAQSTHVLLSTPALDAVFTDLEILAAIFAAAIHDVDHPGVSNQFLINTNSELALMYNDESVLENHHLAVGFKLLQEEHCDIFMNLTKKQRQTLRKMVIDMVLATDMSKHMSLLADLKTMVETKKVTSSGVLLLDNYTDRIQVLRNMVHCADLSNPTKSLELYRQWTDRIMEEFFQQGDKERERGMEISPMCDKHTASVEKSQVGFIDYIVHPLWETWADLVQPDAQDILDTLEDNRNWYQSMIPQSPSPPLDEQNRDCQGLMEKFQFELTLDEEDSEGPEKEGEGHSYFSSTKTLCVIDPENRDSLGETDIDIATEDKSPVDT
Method in brief: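 The readout is membrane depolarisation from a cAMP-sensing CNG channel, detected with a potential dye at ex 535/em 590. Cells were HEK293-derived (endogenous PDE-IV) at 1000 cells/well, titrated up to 22.9 uM final.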

[18] = target: Rap guanine nucleotide exchange factor 3 (Homo sapiens) (UniProt O95398); assay: Confirmatory qHTS for agonist of cAMP-regulated guanine nucleotide exchange factor 3 (EPAC1) (AID 1645881); settings: EPAC1 Rap1B BODIPY-GDP exchange fluorescence, 100% = cAMP control response; series mostly up to 154 µM;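 further: EPAC1 catalysed release of BODIPY-GDP from Rap1B seen as fluorescence loss; nearly all actives have a fitted effect of over 75% in size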
[19] = target: Cytochrome P450 3A4 (Homo sapiens) (UniProt P08684); assay: qHTS Assay for Inhibitors and Substrates of Cytochrome P450 3A4 (AID 884); settings: recombinant CYP3A4, Luciferin-PPXE luminescence; series mostly up to 57.1 µM; further: nearly all actives have a fitted effect of over 50% in size; further: potency means the concentration at half of the fitted maximal effect
Method in brief: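 Luminescent readout of luciferin produced by CYP3A4 (20 nM) dealkylation of Luciferin-PPXE, 25 uM (its KM). NADPH-driven reaction ran 60 min at RT after 10 min compound preincubation; data scaled to 57 uM ketoconazole as 100% inhibition.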

Compound | activity change, negative = inhibition [1] | Potency [2] | activity change, negative = inhibition [3] [%] | activity, negative = inhibition [4] [%] | Potency [5] [µM] | Potency [6] [µM] | Potency [7] | outcome [8] | Potency [9] | Potency [10] | Potency [11] | Potency [12] | outcome [13] | Potency [14] | Potency [15] | Potency [16] | Potency [17] | outcome [18] | Potency [19]
CCCCOc1cc(C[C@@H]2CNC(=O)N2)ccc1OC | -11.4% | 12.6 µM (active) and 10 µM (active) | -19.1 | 24.5 | > 46 | > 46 | inactive | inactive | inactive | inactive | inactive | inactive | inactive | inactive | inactive | inactive | – | – | –
N[C@H](Cc1ccccc1)C(=O)O | – | – | – | – | – | – | – | – | – | – | – | – | – | – | inactive | inactive | – | – | –
NCCNS(=O)(=O)c1cccc2cnccc12 | – | inactive | -13.5 | – | > 46 | > 46 | inactive | inactive | – | inactive | – | – | inactive | inactive | inactive | inactive | inactive | – | –
CC[C@H](C)N(C)C(=O)c1cc2ccccc2c(-c2ccccc2Cl)n1 | -18% | inactive | -2.88 | 8.11 | – | – | inactive | inactive | – | inactive | inactive | inactive | inactive | inactive | inactive | inactive | – | inactive | –
N#CC(=C(/N)Sc1ccccc1N)/C(C#N)=C(/N)Sc1ccccc1N | -84.2% (active) | 12.6 µM (active) and 31.6 µM (active) | 8.23 | – | > 46 | > 46 | inactive | inactive | inactive | inactive | – | – | inactive | – | inactive | inactive | inactive | – | 316 nM (active) and 3.16 µM (active)
c1ccc(-c2n[nH]c3c2oc2ccccc23)cc1 | – | – | – | – | – | – | – | – | – | – | – | – | – | – | inactive | inactive | – | – | –
CC(C)=CCC/C(C)=C/CC/C(C)=C/CO | – | – | – | – | – | – | – | – | – | inactive | – | – | – | inactive | inactive | inactive | – | inactive | inactive
N[C@H](Cc1ccc(Cl)cc1)C(=O)O | 25.5% | 31.6 µM (active) | 7.18 | -4.9 | > 46 | > 46 | inactive | inactive | – | inactive | inactive | inactive | inactive | inactive | inactive | inactive | inactive | – | –
